# Reference: the supplement of paper PMC6555819
# System: VDR:RXRa (NR concentration 270 nM, RXRa partner concentration 90 nM)
# Test: PBM binding z-score (relative to random genomic background probes); higher = stronger binding; sequences stand for … in GC…GCGATTGACAGCGTAGAATGAAGG
# Experimental: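 Protein-binding microarray (Agilent 4x180K custom design, double-stranded 60-nt probes: 5' GC cap, 34-nt variable region, 24-nt constant primer region; full probe sequence given). Purified or IVT nuclear receptor:RXRα heterodimers (3:1 NR:RXRα, mostly 270:90 nM) or homodimers were incubated for 1 h in PBS with 2% milk and no ligand, then detected with Alexa488 antibodies. Fluorescence from o1-orientation probes (~5 replicates averaged) was converted to z-scores against 500 random hg19 background probes. Variable regions are seed direct-repeat (DR0–DR5) sites, all their single-nucleotide variants and half-site ablations.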
row,Sequence,PBM binding z-score
1,TCTTGTAGGTCAGCAGGTTAAGAAAGCTGGCCAA,3.54
2,TCTTGTAGATCAACAGGACGTTAAGAAAGATCGA,0.305
3,CCTAGTTGGTCAGGAGGTCTCACACCGGATATGA,0.189
4,ATCTCTAGGTAATGTTCAGTGAAAGATCGATAGA,0.188
5,AATACAGGGTCACTAGGCTAGAGTAGGTACGAAT,4.05
6,CAACCTAGGTCACAGAGGTCAAAGTCCGTGCGTA,8.21
7,GCTGCTTGGTCAGGTTGGTCAGCTAACGGGTACG,-0.35
8,ACTCGGAGGACATAGGTCAGAGCTACGCCAGTGA,1.03
9,GAGACAGGGTCAGCTAGAGGCCAGAGTATGGAAA,3.22
10,ACTAGCAGGCCAAGGGACACTCAAGATTAGTCCG,-0.487
11,TGTCAAAGTTCAAAGGTAACGAAAGTATCCACAC,5.07
12,CCTTACGGGTCACGACGTTATAGCACGACGAGCG,3.73
13,ATCGAAAGGTCGAGGTGAGTATAGAGAAAGGGAA,2.69
14,TCTTGTAGAGCAGCAGGTTAAGAAAGCTGGCCAA,-0.353
15,ATCTCTATGTAAAGATAGTTCAGTGAATGCAAAT,0.557
16,TCAGACAGGTGAAGGTTACTCAGGTACGCAGTCG,1.69
17,CGTCCAAGGTGAATGCTAGGTCAGTGAAAGCATT,0.559
18,GGACCGAGGGCAAGTTGATAGCAGAGTTTGATGG,0.844
19,CCTAGCAGGCCAATCTGGGTCACTCAGGGCTTGA,0.721
20,ACTATTAGCTGACTTAGGGCAACCGATACGACGC,-0.114

row,Sequence,PBM binding z-score
1,CGTCCAAGGTCAAGGTCAGTGACAGAGACTCGAA,4.83
2,TCGAGTAGGTTACTCGGGGCATTCAGCCAACATA,3.33
3,CCTTACGGGTCACTGACAGGTTTTAGCATTTGGA,3.31
4,CCTTACGGGTCACGAGGTTACAGCACGACGAGCG,5.28
5,CCGACTGGGGCATAAGGTTACCAAAAGCCAGCCC,0.198
6,AGAACGAGGGCAATGAGTTGATCGCACGGGTGGC,5.13
7,AGAATGAGGTTACCAAAGATCAGGTAAACGCTTG,1.44
8,TCTCGTTGGTCACGGAGGTCACACACGACGGGTA,5.96
9,TGTCAAAGATCAAAGGTAACGTAAGTATCCACAC,0.973
10,TATTGTAGATCAAGCAGGTTAAGAAAGCCTGAGT,0.301
11,CGTCCAAGGTCAGCAGGTCCGTGAAAGCGACGTG,6
12,CCGCGTAGGTTATGGGGCATTCAGGCAACGGTGA,-0.207
13,CTCGGAAGGTCGGTTGAGGTGAGTATACGGATAA,1
14,TGTCGGAGGACACGAAGGTCAGAGCTTTCCAGAG,2.42
15,TCATATAGGTAAAAGGTGAAAGACGGTGTGGTAA,1.57
16,TTTATTAGTTGAAGGGCAACCGACGAGTCCGTTT,1.17
17,ATCGTAAGGTCGACGAGGTGAGTATACACCGTTT,4.52
18,TCTTGTAGATCAGTAGAGGTTAAGAAAGTGCGCT,1.51
19,CCTCGGAGGACAACACGAGGTCAGAGCTGCCAGA,2.72
20,TCTTGTAGATCAACAGGAGCTTAAGAAAGATCGA,-0.21
